Results on 18 compounds are retold here after PubChem BioAssay (EPA / NIEHS).

The source made the active and inactive calls. Rule for the calls: active = hit-call score of the fitted dose curve at least 0.9, where 1 is the maximum; inactive = score below 0.9.

Read-out in the assay: Thrombomodulin, THBD (gene 7056)
As to the kind of experiment: BSK_3C_Thrombomodulin: BioMAP Diversity Plus: 3C Assay for Thrombomodulin Biomarker Activity (AID 2283029). As to conditions: primary human endothelial cells (HUVEC); actives raise or lower the signal. Put shortly:
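In a multiplexed primary-cell system, human umbilical vein endothelium received chemical and was assayed 24 h later for thrombomodulin by ELISA. Parallel cultures were SRB-stained (0.1% SRB after 10% TCA fixation, read at 560 nm) to flag cytotoxicity.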
Consider `CCN(Cc1cccnc1)C(=O)c1cccc(Cl)c1[C@]1(C)C(=O)N(Cc2ccc(OC)cc2OC)c2ccc(Cl)cc21`, for which the outcome was inactive. As for `CCN(CC)C(=O)c1cc(S(=O)(=O)Cc2ccccc2)c(N2CCC(c3ccccc3)CC2)cc1N(CC)CCN(C)C`, the AC50 (as a rule, the midpoint of the concentration-response curve, whichever way the signal moves) was 4.43 µM (active). On to `O=C1O[C@H]([C@@H](O)CO)C(O)=C1O`, for which the outcome was inactive. For `CN1C(=O)CC[C@H]1c1cccnc1`, the result was inactive. For `Cc1cn([C@H]2C[C@H](N=[N+]=[N-])[C@@H](CO)O2)c(=O)[nH]c1=O`, the result was inactive. On the same count and under the same terms, the same measure for `O=c1ccc2ccccc2o1`: “inactive”; for `COc1cc(C(=O)NC2CCN(C)CC2)ccc1Nc1ncc2c(n1)N(C1CCCC1)CC(F)(F)C(=O)N2C`: “inactive”; for `CC(O)CC(C)(C)O` (stereo not drawn): “inactive”. Still for that read-out and setting: the same measure for `CC(=O)N1CCN(c2ccc(OC[C@H]3CO[C@](Cn4ccnc4)(c4ccc(Cl)cc4Cl)O3)cc2)CC1`: “inactive”.

Turning to `O=c1[nH]sc2ccccc12`, the AC50 is 5.42 µM (active).

Take `CC/C(=C(/CC)c1ccc(O)cc1)c1ccc(O)cc1`: the result was inactive. On the same count and under the same terms, with `CCCCCc1ccc(N)cc1` the entry was “inactive”; with `CN(C)C(=O)C1(N2CCCCC2)CCN(CC[C@@]2(c3ccc(Cl)c(Cl)c3)CN(C(=O)c3ccccc3)CCO2)CC1`, “inactive”. `O=C(O)c1ccccc1C(=O)OCc1ccccc1`: the outcome was inactive. With `CCCC(=O)OCCC(C)C`, the result was inactive. On the same count and under the same terms, the same measure for `CN(C[C@@H](CC[N+]12CCC(C3CCCCC3)(CC1)CC2)c1ccc(Cl)c(Cl)c1)C(=O)c1cc(C(F)(F)F)cc(C(F)(F)F)c1`: “inactive”; for `CCN(Cc1cccc(S(=O)(=O)O)c1)c1ccc(C(=C2C=CC(=[N+](CC)Cc3cccc(S(=O)(=O)O)c3)C=C2)c2ccccc2S(=O)(=O)[O-])cc1`: “inactive”; for `O=C(O)Cc1cc(I)c(Oc2ccc(O)c(I)c2)c(I)c1`: “inactive”.
